# Sfp PPTase inh – blocks B. subtilis Sfp PPTase activity | Q9F4F7 | Biochemical Sfp PPTase activity, qHTS | Potency, µM, for the others: largest response in the series, negative = inhibition, actives largely listed as inhibitors | 310,000 tested, 3.5% active;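 further: the enzyme is Sfp with the accession as filed and its product quenches rhodamine fluorescence; 0% = enzyme reaction without inhibitor and -100% = no enzyme wells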
#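 Buffer: 50 mM Hepes-Na pH 7.6, 10 mM MgCl2, 0.01% Nonidet P-40, 0.01% BSA. Enzyme 15 nM, pre-exposed to compound 15 min; substrates then added and fluorescence change tracked over 30 min.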
# G9a inh – inhibitors of human histone lysine methyltransferase G9a | Q96KQ7 | G9a H3K9 monomethylation, AlphaScreen, 2 h | Potency, µM (titrated, usually from 102 µM), for the others: at the highest dose activity, negative = inhibition, actives largely listed as inhibitors | 350,000 tested, 8.8% active | AID 504332; further: on the % scale 0 is the no-effect control and ±100 the full control effect; nearly all actives have a fitted effect of over 75% in size
#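 G9a (20 nM) preincubated 15 min RT with compounds, then 500 nM biotinylated H3K9 peptide and 20 uM SAM added; 2 h RT reaction. Monomethyl-H3K9 product detected by AlphaScreen with anti-H3K9me1 antibody, streptavidin donor and anti-rabbit IgG acceptor beads.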
# HP1b binding inh – blocks HP1-beta chromodomain binding to methylated histone tails | P83916 | AlphaScreen HP1-beta / biotin-H3K9me3 peptide binding | Potency, µM (titrated, usually from 114 µM), for inactives: at the top dose activity change, negative = inhibition, actives largely listed as inhibitors | 390,000 tested, 0.56% active | AID 540317; further: nearly all actives have a fitted effect of over 70% in size
#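 HP1-beta protein (50 nM final) preincubated 30 min at room temperature with biotinylated H3(1-18)K9me3 peptide (50 nM) in PBS pH 7.4, 0.01% Tween-20, then compound added for 30 min. AlphaScreen streptavidin donor/nickel chelate acceptor beads (10 ug/mL final), 30 min dark, luminescence read.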
# 12-LOX inh – blocks human arachidonate 12S-lipoxygenase. P18054. purified 12hLO, xylenol orange hydroperoxide absorbance. Potency, µM (top dose mostly 108 µM), inactives show at the top dose activity change, negative = inhibition, hits mostly inhibitors. 580,000 tested, 1.1% active; further: on the % scale 0 is the no-effect control and ±100 the full control effect
# Target sequence (P18054 whole entry, looked up): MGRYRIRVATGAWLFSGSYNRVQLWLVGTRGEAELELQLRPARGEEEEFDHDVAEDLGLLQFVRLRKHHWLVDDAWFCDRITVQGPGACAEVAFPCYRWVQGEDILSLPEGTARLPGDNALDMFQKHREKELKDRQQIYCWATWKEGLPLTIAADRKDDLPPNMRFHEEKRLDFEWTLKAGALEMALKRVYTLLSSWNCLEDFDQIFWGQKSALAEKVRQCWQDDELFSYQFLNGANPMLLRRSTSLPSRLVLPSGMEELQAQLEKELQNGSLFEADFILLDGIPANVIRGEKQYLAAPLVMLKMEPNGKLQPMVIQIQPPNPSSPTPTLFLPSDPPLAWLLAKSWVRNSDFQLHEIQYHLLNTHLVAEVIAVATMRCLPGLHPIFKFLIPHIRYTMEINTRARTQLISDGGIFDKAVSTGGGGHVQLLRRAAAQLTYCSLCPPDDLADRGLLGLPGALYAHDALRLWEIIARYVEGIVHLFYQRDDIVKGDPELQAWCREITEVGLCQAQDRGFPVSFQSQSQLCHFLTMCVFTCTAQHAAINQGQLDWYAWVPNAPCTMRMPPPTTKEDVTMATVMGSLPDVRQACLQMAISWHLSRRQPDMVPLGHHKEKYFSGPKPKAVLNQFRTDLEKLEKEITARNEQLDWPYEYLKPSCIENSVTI
#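 Purified human 12hLO at 150 nM in 25 mM Hepes, 0.01% Triton X-100, pH 7.0, preincubated 15 min at room temperature with compound. Reaction started with 40 uM arachidonic acid, 30 min at room temperature. Hydroperoxide measured by Fe-xylenol orange, 573/405 nm absorbance ratio.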
# JMJD2A Tudor – JMJD2A Tudor domain (human) inhibition; Potency, µM (series often up to 114 µM), for the others: at the top dose activity change, negative = inhibition, most hits filed as inhibitors; 390,000 tested, 4.4% active; AlphaScreen JMJD2A-Tudor / H3K4me3 peptide binding; O75164; further: on the % scale 0 is the no-effect control and ±100 the full control effect; nearly all actives have a fitted effect of over 50% in size
# BAZ2B block – blocks human BAZ2B; AlphaScreen BAZ2B-H3K14Ac peptide displacement; Potency, µM (titrated, usually from 114 µM), for inactives: top-dose activity change, negative = inhibition, usual class: inhibitors; 360,000 tested, 4.4% active; AID 504333; further: on the % scale 0 is the no-effect control and ±100 the full control effect; nearly all actives have a fitted effect of over 60% in size
#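 BAZ2B (50 nM) with biotin-H3(5-23)K14Ac peptide (50 nM) in PBS pH 7.4, 0.01% Tween-20, preformed 30 min, then compound 30 min at room temperature; top concentration 110uM. AlphaScreen streptavidin donor/nickel chelate acceptor beads (10 ug/mL final), 20 min dark, signal read.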
# Starred values were filed as active, the others as inactive; ? = inconclusive; · = not tested or not shown; [ ] = another dose, or the depositor's remark. Hits are enriched below; roughly 8.7% of the tested compounds scored in any of these assays. The call rests on the fitted dose curve; in most records, active means well fitted curve in the direction sought with a large enough effect; inconclusive means small, poorly fitted or top-dose-only effect, or another doubt; inactive means no such curve, though single readings can be large; an effect the other way counts as inactive or inconclusive. Potency means the concentration at half of the fitted maximal effect.
SMILES,Sfp PPTase inh,G9a inh,HP1b binding inh,12-LOX inh,JMJD2A Tudor,BAZ2B block
CCC(C)c1ccccc1NC(=O)c1cc(C)nc2ccccc12 (stereo unspecified),·,·,·,1%,·,·
Cc1cnc(C(=O)N[C@@H]2CCC[C@@H]2C(=O)NCCc2ccc(Cl)cc2)cn1,·,·,·,33%,·,·
O=[N+]([O-])c1ccc(/C=N/Nc2ccc3ccccc3c2)o1,-20%,10µM*,?,10µM*,7.1µM*,8.9µM*
Cc1ccc(S(=O)(=O)N2CCC(CCC(=O)N3CCN(C)CC3)CC2)cc1,·,·,·,19%,·,·
O=[N+]([O-])c1ccc(Sc2ccccc2)nc1,12%,-4%[59 µM],-24%,-2%,?,-38%
COc1ccccc1C(CNC(=O)c1cccc2c(=O)c(C)c(-c3ccccc3)oc12)N(C)C (stereo unspecified),·,·,·,40%,·,·
CCN(CC)C(=O)[C@H]1CC(CC(=O)NC/C=C(\C)CCC=C(C)C)C(=O)N2CCc3c([nH]c4ccc(OC)cc34)[C@]12C (stereo partly specified),·,·,?,-53%,50µM*,·
CCOC(=O)c1c(NC(=O)CSc2nnc(-c3ccco3)o2)sc(C(C)=O)c1C,-3%,12%[59 µM],35%,0%,-20%,-29%
COCCCN1C(=O)N(Cc2nncn2C(C)C)C(=O)C12CCNCC2,·,·,·,18µM*,·,·
Cc1cc(C)n(/N=C/c2ccccc2O)c(=O)c1,5%,16µM*,7%,?,?,50µM*
Cc1c(C(=O)N2CCN(S(=O)(=O)c3ccc(F)cc3)CC2)oc2ccccc12,·,50µM*,17%,-11%,-15%,0%
Nc1ccc(C(=O)Nc2cccc3ncccc23)cc1,9%,5%,39%,23%,-12%,?
COC(=O)c1cc2n3ccccc3c(C)c(-c3ccccc3)c-2c1C(=O)OC,-1%,45µM*,?,?,?,45µM*
Cc1cccc(NC(=O)CN2C(=O)S/C(=C\C(=O)Nc3ccc(Cl)cc3)C2=O)c1,-10%,7%[59 µM],12%,-7%,-3%,2%
O=C1Nc2ccc(C(=O)O)c(O)c2C1=O,·,·,-1%,-21%,56µM*,·
Cc1ccc(C2CC(C(F)(F)F)n3ncc(C(=O)NCc4ccco4)c3N2)cc1 (stereo unspecified),15%,45µM*,-15%,?,?,?
O=C(Cc1ccsc1)NCc1ccccc1,·,·,·,2%,·,·
COc1ccc(C)cc1NC(=O)CSCc1cc(=O)n2c(C)csc2n1,·,-3%,45%,10%,0%,79µM*
Cc1ccc(NC(=O)CSc2nnc(CC3CCS(=O)(=O)C3)n2C)cc1 (stereo unspecified),·,·,·,1%,·,·
Cc1ccc(CN2C(=O)OC(c3cccc(NC(=O)c4cccs4)c3)C2C(=O)NCC(C)C)cc1 (stereo unspecified),·,·,·,-3%,·,·
CN(CCS(=O)c1ccccc1)Cc1ccc2c(c1)OCCO2 (stereo unspecified),·,·,·,19%,·,·
Cc1ccc(C2C=C(c3ccccc3)Nc3nc(N4C(=O)CCC4=O)nn32)cc1 (stereo unspecified),-19%,?,13%,5%,79µM*,50µM*
C/C(=N\NC(=S)NCc1ccccc1)c1ccc2ccccc2c1,-14%,1%[59 µM],-11%,45µM*,-38%,?
COc1ccnc(CSC(N)=Nc2ccccc2OC)c1,32µM*,8.9µM*,7%,?,45µM*,?
COc1cccc2sc(N(CCN(C)C)C(=O)/C=C/c3cccs3)nc12,1%,16µM*,11%,1%,-33%,·
SMILES,Sfp PPTase inh,G9a inh,HP1b binding inh,12-LOX inh,JMJD2A Tudor,BAZ2B block
C(=N\Nc1nncc2ccccc12)/c1ccccn1,10%,-6%,11%,?,79µM*,25µM*
O=C(O)C1C2C=CC(C3CC23)C1C(=O)N1CCc2ccccc21 (stereo unspecified),?,79µM*,-28%,-25%,20µM*,-6%
COCc1cc(C)nc(N/N=C/c2ccc(-c3ccc(Cl)cc3[N+](=O)[O-])o2)c1C#N,?,40µM*,-5%,-28%,-34%,?
CCn1nc(C(=O)OCC(=O)NC(C)C)c2ccccc2c1=O,6%,-4%,-11%,0%,?,-4%
COc1ccccc1CN1CCN(C(=O)c2ccco2)CC1,-22%,22µM*,50µM*,?,1µM*,?
O=C(NCCCN1CCc2ccccc2C1)C1CCN(S(=O)(=O)N2CCC3(CC2)OCCO3)CC1,-21%,3%,22%,-17%,-9%,-12%
Cc1ccc(C(=O)N2CCC(CCC(=O)NCc3nc4ccccc4n3C)CC2)cc1,·,·,·,29%,·,·
N#Cc1ccc(COC(=O)CSC(=S)N2CCOCC2)cc1,·,·,·,-4%,·,·
CC1=C2C(=O)CC(C)CC2=Nc2ccccc2N1 (stereo unspecified),·,·,·,-73%,·,·
COc1ccc(OC)c(CNC(=O)c2ccc3c(c2)c(C)c(C)n3C)c1,·,?,-3%,-13%,?,35µM*
C=CCNCC(O)COc1ccc(C(C)=O)cc1OC (stereo unspecified),?,·,71µM*,-69%,2µM*,50µM*
Clc1ccc(C2C3=C(Nc4ncnn42)c2ccccc2CC3)cc1 (stereo unspecified),-13%,-45%[12.7 µM],·,·,·,-9%
Cc1cc2ccccc2n1CC(=O)NC1CCN(CC(N)=O)CC1,·,·,·,-21%,·,·
CCn1c(N)c(C(=O)NCCOC)sc1=S,56µM*,20%[12.7 µM],?,?,3%,5%
CCC(C)c1ccccc1NC(=O)Cn1nc(C(=O)O)c2ccccc2c1=O (stereo unspecified),·,·,·,-27%,·,·
CC1CCCC/C1=N\NC(=S)Nc1ccccc1 (stereo unspecified),?,32µM*,2%,?,?,?
O=C(c1ccc(-c2cccc(Cl)c2Cl)o1)N1CCOCC1,79µM*,40µM*,11%,-22%,-12%,-29%
Cc1cc(C)cc(Oc2ccc(N)cc2)c1,4%,-51%[59 µM],-25%,13%,?,?
CC1CCCC(C)N1C(=O)CNCc1ccc2c(c1)OCO2 (stereo unspecified),-11%,50µM*,1%,?,50µM*,?

# High-throughput results as filed in PubChem BioAssay.
